Results filed as inconclusive are left out. Activity calls are given as the source filed them. The call rests on the fitted dose curve; in most records, active means well fitted curve in the direction sought with a large enough effect; inconclusive means small, poorly fitted or top-dose-only effect, or another doubt; inactive means no such curve, though single readings can be large; an effect the other way counts as inactive or inconclusive.
Assays:
[1] = Quantitative High-Throughput drug screen in 47 multiple myeloma cell lines against the NCATS MIPE library collection: KHM11_PLB cell viability assay (AID 1918962); further: nearly all actives have a fitted effect of over 35% in size
Procedure, shortened: (§1)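 CellTiter-Glo luminescence (ATP) after 48 h compound exposure, 37C/5% CO2; 500 cells/well; MIPE 4.0 approved/investigational drugs pinned in; DMSO = 100%, media only = 0% viability.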

[2] = Quantitative High-Throughput drug screen in 47 multiple myeloma cell lines against the NCATS MIPE library collection: JIM3_ECACC cell viability assay (AID 1918963; further: nearly all actives have a fitted effect of over 35% in size)
Procedure, shortened: as §1

[3] = Quantitative High-Throughput drug screen in 47 multiple myeloma cell lines against the NCATS MIPE library collection: INA6_PLB cell viability assay (AID 1918965; further: nearly all actives have a fitted effect of over 55% in size)
Procedure, shortened: (§2)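 Myeloma cells (500 per well) were exposed to MIPE 4.0 compounds by pin transfer and incubated 48 hours at 37C, 5% CO2. Viability was read as ATP by CellTiter-Glo luminescence, normalised to DMSO (100%) and media-only (0%) wells.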

[4] = Quantitative High-Throughput drug screen in 47 multiple myeloma cell lines against the NCATS MIPE library collection: JJN3_DSMZ cell viability assay (AID 1918966; further: nearly all actives have a fitted effect of over 50% in size)
Procedure, shortened: (§3)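 Myeloma cell lines, 500 cells per well, exposed to MIPE 4.0 library compounds for 48 h at 37C, 5% CO2. Viability from ATP by CellTiter-Glo luminescence; normalised to DMSO (100%) and media-only (0%) wells.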

[5] = Quantitative High-Throughput drug screen in 47 multiple myeloma cell lines against the NCATS MIPE library collection: Karpas25_ECACC cell viability assay (AID 1918968; further: nearly all actives have a fitted effect of over 35% in size)
Procedure, shortened: as §3

[6] = Quantitative High-Throughput drug screen in 47 multiple myeloma cell lines against the NCATS MIPE library collection: KMS27_JCRB cell viability assay (AID 1918970); settings: KMS27 myeloma cells, CellTiter-Glo ATP viability, 48 h; viability (% of DMSO): at 45.8 µM (top of the series); further: nearly all actives have a fitted effect of over 30% in size
Procedure, shortened: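 KMS27_JCRB myeloma cells, 500 per well, exposed 48 h at 37 C, 5% CO2 to MIPE 4.0 compounds. Viability from ATP by CellTiter-Glo luminescence, normalized to DMSO (100%) and medium-only (0%) wells.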

[7] = Quantitative High-Throughput drug screen in 47 multiple myeloma cell lines against the NCATS MIPE library collection: KMS12BM_JCRB cell viability assay (AID 1918971); further: nearly all actives have a fitted effect of over 35% in size
Procedure, shortened: (§4)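 Steps: seed 500 cells per well; pin-transfer MIPE 4.0 library; incubate 48 h at 37C, 5% CO2, humidified; add CellTiter-Glo, 5 min room temperature; read luminescence.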

[8] = Quantitative High-Throughput drug screen in 47 multiple myeloma cell lines against the NCATS MIPE library collection: KMS12PE_JCRB cell viability assay (AID 1918972); further: nearly all actives have a fitted effect of over 30% in size
Procedure, shortened: as §2

[9] = Quantitative High-Throughput drug screen in 47 multiple myeloma cell lines against the NCATS MIPE library collection: KMS20_JCRB cell viability assay (AID 1918973); further: nearly all actives have a fitted effect of over 45% in size
Procedure, shortened: as §3

[10] = Quantitative High-Throughput drug screen in 47 multiple myeloma cell lines against the NCATS MIPE library collection: KMS26_JCRB cell viability assay (AID 1918975); further: nearly all actives have a fitted effect of over 45% in size
Procedure, shortened: as §4

[11] = Quantitative High-Throughput drug screen in 47 multiple myeloma cell lines against the NCATS MIPE library collection: MMM1_PLB cell viability assay (AID 1918976); further: nearly all actives have a fitted effect of over 35% in size
Procedure, shortened: (§5)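 Myeloma cells (500/well) treated with MIPE 4.0 compounds for 48 h at 37 °C, 5% CO2. Viability read as ATP via CellTiter-Glo luminescence after 5 min at RT; DMSO-only wells = 100%, media-only = 0% viability.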

[12] = Quantitative High-Throughput drug screen in 47 multiple myeloma cell lines against the NCATS MIPE library collection: MOLP8_DSMZ cell viability assay (AID 1918977); further: nearly all actives have a fitted effect of over 45% in size
Procedure, shortened: as §5

[13] = Quantitative High-Throughput drug screen in 47 multiple myeloma cell lines against the NCATS MIPE library collection: NCIH929_DSMZ cell viability assay (AID 1918978); further: nearly all actives have a fitted effect of over 35% in size
Procedure, shortened: as §5

[14] = Quantitative High-Throughput drug screen in 47 multiple myeloma cell lines against the NCATS MIPE library collection: MM1S_ATCC cell viability assay (AID 1918980); further: nearly all actives have a fitted effect of over 45% in size
Procedure, shortened: as §5

[15] = Quantitative High-Throughput drug screen in 47 multiple myeloma cell lines against the NCATS MIPE library collection: MM1R_ATCC cell viability assay (AID 1918981); further: nearly all actives have a fitted effect of over 35% in size
Procedure, shortened: as §5

[16] = Quantitative High-Throughput drug screen in 47 multiple myeloma cell lines against the NCATS MIPE library collection: H1112_PLB cell viability assay (AID 1918967; further: nearly all actives have a fitted effect of over 30% in size)
Procedure, shortened: as §3

[17] = Quantitative High-Throughput drug screen in 47 multiple myeloma cell lines against the NCATS MIPE library collection: LP1_DSMZ cell viability assay (AID 1918982); further: nearly all actives have a fitted effect of over 35% in size
Procedure, shortened: as §5

[18] = Quantitative High-Throughput drug screen in 47 multiple myeloma cell lines against the NCATS MIPE library collection: OCIMY1_PLB cell viability assay (AID 1918979); further: nearly all actives have a fitted effect of over 35% in size
Procedure, shortened: as §5

[19] = Quantitative High-Throughput drug screen in 47 multiple myeloma cell lines against the NCATS MIPE library collection: KMS21BM_JCRB cell viability assay (AID 1918974); settings: ATP luminescence, 48 h; viability: at 45.8 µM (top of the series)
Procedure, shortened: as §3

Measured: Potency
Potency means the concentration at half of the fitted maximal effect.

COc1ccc(Nc2cc(-c3cnc(N)nc3)nc(N3CCOCC3)n2)cn1
active: [1] 4.18 µM | [2] 3.72 µM | [3] 4.18 µM | [4] 4.69 µM | [5] 1.66 µM | [6] 0.372 µM | [7] 2.96 µM | [8] 2.09 µM | [9] 4.18 µM | [10] 4.18 µM | [11] 1.87 µM | [12] 0.833 µM | [13] 0.264 µM | [14] 4.69 µM | [15] 1.66 µM

Cc1cnn(C)c1C(=O)Nc1cc(Nc2ccc3c(C=Cc4ccccn4)n[nH]c3c2)ccc1F
active: [1] 18.7 µM | [2] 5.26 µM | [3] 4.18 µM | [4] 23.5 µM | [16] 8.33 µM | [5] 4.69 µM | [6] 2.64 µM | [8] 2.96 µM | [10] 33.2 µM | [11] 13.2 µM | [13] 14.8 µM | [14] 20.9 µM | [15] 26.4 µM | [17] 20.9 µM

FC(F)c1nc2ccccc2n1-c1nc(N2CCOCC2)nc(N2CCOCC2)n1
active: [1] 0.469 µM | [2] 0.372 µM | [3] 0.296 µM | [4] 0.743 µM | [5] 0.0935 µM | [6] 0.105 µM | [7] 1.66 µM | [10] 0.743 µM | [11] 0.526 µM | [12] 0.132 µM | [13] 0.105 µM | [14] 0.59 µM | [15] 0.743 µM | [17] 0.0209 µM

CC(=O)N[C@H]1[C@@H]([C@H](O)[C@H](O)CO)OC(C(=O)O)=C[C@@H]1N=C(N)N
not listed: [4] | [8] | [9] | [11] | [12] | [19]
inactive: all other assays above

OCC(O)C(O)C(O)CO (stereo not given)
active: [4] 2.96 µM
not listed: [7] | [9] | [11] | [12] | [19]
inactive: all other assays above

N#Cc1c(C2CCNCC2)cc(-c2c(O)cccc2OCC2CC2)nc1N
active: [1] 11.8 µM | [2] 18.7 µM | [3] 16.6 µM | [4] 18.7 µM | [5] 18.7 µM | [6] 0.418 µM | [7] 14.8 µM | [8] 20.9 µM | [9] 23.5 µM | [10] 18.7 µM | [11] 18.7 µM | [12] 14.8 µM | [13] 20.9 µM | [14] 16.6 µM | [15] 20.9 µM

CCOC(=O)[C@H](CCc1ccccc1)N[C@@H](C)C(=O)N1[C@@H](C(=O)O)C[C@H]2CCC[C@@H]21
active: [1] 9.35 µM | [2] 13.2 µM | [3] 7.43 µM | [16] 14.8 µM | [5] 7.43 µM | [6] 7.43 µM | [7] 23.5 µM | [8] 7.43 µM | [9] 4.69 µM | [11] 18.7 µM | [18] 26.4 µM | [14] 2.64 µM | [15] 16.6 µM | [17] 20.9 µM

CN[C@H]1[C@@H](O)[C@@H]2O[C@@H]3O[C@H](C)CC(=O)[C@]3(O)O[C@@H]2[C@@H](NC)[C@H]1O
active: [1] 8.33 µM | [2] 5.26 µM | [3] 2.96 µM | [4] 0.105 µM | [16] 2.64 µM | [5] 0.0743 µM | [6] 0.332 µM | [7] 9.35 µM | [8] 0.833 µM | [19] 0.418 µM | [10] 1.66 µM | [11] 1.66 µM | [12] 11.8 µM | [13] 0.935 µM | [18] 8.33 µM | [14] 0.209 µM | [15] 1.18 µM | [17] 5.9 µM

COc1cc(C[C@@H](CO)[C@H](CO)Cc2ccc(O)c(OC)c2)ccc1O
inactive: [18]
active: [1] 1.18 µM | [2] 2.64 µM | [3] 1.18 µM | [16] 0.372 µM | [5] 0.418 µM | [6] 2.96 µM | [8] 3.72 µM | [9] 0.526 µM | [19] 2.35 µM | [10] 1.32 µM | [13] 0.59 µM | [14] 0.372 µM | [15] 1.32 µM

C=C1C(=O)O[C@H]2[C@@H]1CCC(C)=CCC[C@@]1(C)O[C@@H]21
active: [1] 10.5 µM | [2] 2.96 µM | [3] 0.935 µM | [4] 7.43 µM | [16] 4.18 µM | [5] 1.05 µM | [6] 9.35 µM | [7] 8.33 µM | [10] 3.72 µM | [11] 13.2 µM | [13] 2.96 µM | [18] 5.26 µM | [14] 5.9 µM | [17] 5.9 µM

COc1ccnc2[nH]cc(C(=O)C(=O)N3CCN(C(=O)c4ccccc4)C[C@@H]3C)c12
active: [4] 13.2 µM
not listed: [9] | [11] | [15] | [19]
inactive: all other assays above

Reference: PubChem BioAssay (NCATS)
